D1 potentiator: Potentiators of Human D1 Dopamine Receptor: qHTS; potentiation, % at 10 µM; HEK293 TREx D1 cells, calcium flux, dopamine EC20 potentiation; 360,000 tested, 0.036% active; D(1A) dopamine receptor (Homo sapiens), P21728; AID 504651, 2011; in the data active = potentiation above about 30%; also: 0% is about no effect
D1 ag: Allosteric Agonists of the Human D1 Dopamine Receptor: qHTS; D(1A) dopamine receptor (Homo sapiens), P21728; HEK293 T-REx D1 cells, calcium flux, agonist mode; activation, % at 2 µM; 360,000 tested, 1% active; also: 0% is about no effect
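Agonism was scored from calcium flux recorded over 180 s (1 read/s) after pintool compound addition, following a 10-cycle baseline. Cells were inducible force-coupled HEK293 TREx D1, plated overnight at 30 C and loaded with no-wash calcium dye.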
TRHR PAM: qHTS for Small Molecule Agonists and Allosteric Enhancers of Human TRH Receptor: Primary Screen for Enhancers | TRHR cells, fluo-8 calcium fluorescence, EC20 TRH enhancement | enhancement, % at 2 µM | 360,000 tested, 0.66% active | AID 493056, 2011; in the data active = enhancement above about 30%; also: 0% is about no effect
Target sequence (P34981 whole entry, looked up): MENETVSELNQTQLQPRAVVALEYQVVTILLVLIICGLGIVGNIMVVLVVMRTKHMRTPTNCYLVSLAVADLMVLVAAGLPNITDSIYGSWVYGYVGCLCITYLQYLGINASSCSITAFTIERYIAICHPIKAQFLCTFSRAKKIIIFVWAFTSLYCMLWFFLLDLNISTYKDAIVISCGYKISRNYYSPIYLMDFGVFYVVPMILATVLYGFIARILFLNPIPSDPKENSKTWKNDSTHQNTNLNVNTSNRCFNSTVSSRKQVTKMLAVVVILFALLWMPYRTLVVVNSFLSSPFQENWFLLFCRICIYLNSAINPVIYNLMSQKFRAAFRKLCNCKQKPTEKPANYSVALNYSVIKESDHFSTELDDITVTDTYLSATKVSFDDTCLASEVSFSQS
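TRHR-expressing cells loaded with fluo-8 calcium dye were read kinetically (ex 480/em 530) during compound addition, then stimulated with an EC20 of TRH (10 nM final). Enhancement of the Gq-mediated intracellular calcium response was scored.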
TRHR ag: qHTS for Small Molecule Agonists and Allosteric Enhancers of Human TRH Receptor: Primary Screen for Agonists. 360,000 tested, 0.18% active. Thyrotropin-releasing hormone receptor (Homo sapiens), P34981. activation, % at 2 µM. TRHR cells, calcium flux fluo-8, FDSS agonist mode. AID 493084, 2011; also: 0% is about no effect
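Steps: seed TRHR cells overnight; add fluo-8 no-wash Ca dye, RT 30 min–1.5 h; record 10 s baseline; pin-transfer compounds; monitor fluorescence 1 cycle/s for the agonist window. Calcium increases flag candidate agonists.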
D1 antag: Antagonist of Human D 1 Dopamine Receptor: qHTS | HEK293 TREx D1 cells, calcium flux, dopamine EC80; stronger effect = lower value | activity change, negative = inhibition, % at 10 µM | 360,000 tested, 3.2% active; in the data active = activity change below about -30%; also: % is scaled to controls: 0 for no effect and ±100 for the full control effect
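HEK293 T-REx cells expressing inducible, force-coupled D1 receptor; no-wash Ca dye, 30–90 min RT. Cmpd → 180 s read at 1 Hz → EC80 DA → 180 s read.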
Numbers without * were called inactive; . = no result given; ! = a repeat was not active. This is a sample that favours compounds with a hit; in the whole collection about 4.7% have one here. Rule as the data show it, unless noted: active = activation above about 30%; inactive = the rest.

SMILES	D1 potentiator	D1 ag	TRHR PAM	TRHR ag	D1 antag
Cc1cc(O)ccc1C1(c2ccc(O)cc2C)OC(=O)c2ccccc21	0.1	8.9	5.8	0.4	4.8
O=C(NNC(=O)c1cccs1)c1ccc(F)cc1	-1.9	3.7	36.3*	-0.1	-12.8
NC(=O)C1CCN(c2nc(-c3cc4ccccc4o3)cs2)CC1	-5.9	22.8	4.5	-0.8	-33.4*
COc1ccc(C(C(=O)NCc2ccccc2)N(C(=O)Cn2nnc3ccccc32)c2cccc(OC)c2)cc1 (stereo unspecified)	-1.2	6.3	-0.5	0.5	2.1
C=CCn1c(=O)c2ccc(C(=O)NCc3ccccc3)cc2n(Cc2ccc(C)cc2)c1=O	-3.6	-1.5	2.6	-1.8	-30.0*
CCOc1ccc(C(c2c(O)cc(C)n(Cc3ccco3)c2=O)N2CCCCC2)cc1 (stereo unspecified)	-2.0	3.8	4.3	0.4	-6.3
CN(C)c1ccc(/C=C/C(O)=C2/C(=O)N(C)C3(C)CC2c2ccccc2O3)cc1 (stereo unspecified)	-5.0	68.8*	-5.7	32.0*	-24.4
Cc1nc(=O)c(-c2ccccc2)c(C)n1CCCCCC(=O)O	0.3	2.8	-2.2	0.7	-7.1
CC(C)CN1CCC(=O)N([C@H](CSc2ccc(Br)cc2)c2ccccc2)CC1	-1.4	2.4	10.2	0.2	-44.3*
COc1ccccc1N1CCN(C2CCCN(Cc3cccc(O)c3)C2)CC1 (stereo unspecified)	1.2	-1.5	3.4	0.0	-50.4*
COc1ccc(NC(=S)NC(=O)Cc2ccccc2)c(OC)c1	3.0	16.3	2.3	1.6	11.0
CCCn1c(=O)c(C(=O)Nc2cccc(C)n2)c(O)c2ccccc21	3.8	3.6	8.6	0.7	13.9
O=C(c1cccs1)c1cn(CCOc2ccccc2F)c2ccccc12	-2.2	13.6	6.0	-0.4	-11.3
COc1cccc(NC(=O)CN(c2ccc([N+](=O)[O-])cc2)S(=O)(=O)c2ccccc2)c1	-5.7	5.8	-4.5	-1.0	3.5
CC1(c2ccc(OC(F)F)cc2)NC(=O)N(CC(=O)Nc2ccc(Cl)cc2F)C1=O (stereo unspecified)	0.1	36.2*	22.0	6.1	-13.0
NC(=O)c1ccccc1NC(=O)c1ccccc1Cl	-5.2	0.5	-2.3	-0.8	-7.2
CCOc1ccccc1N(CC(=O)Nc1ccccc1C(=O)O)S(C)(=O)=O	-5.8	0.1	4.6	0.6	-44.5*
C/C(=N\NC(=O)c1cccc(N/N=C(\C)c2ccc([N+](=O)[O-])cc2)c1)c1ccc([N+](=O)[O-])cc1	-14.4	0.1	1.5	-0.1	-37.6*
Cc1ccc(CNC(=O)CNC(=S)N(Cc2ccccc2)Cc2ccccc2F)cc1	-14.0	6.4	4.4	0.9	-30.4*
Cc1cccc(NC(=O)COC(=O)Cc2c[nH]c3ccccc23)c1C	0.3	2.5	-5.8	-0.5	-32.0*
CC(C)Cc1nnc(NC(=O)Cc2ccc([N+](=O)[O-])cc2)s1	14.2	31.2*	7.5	3.3	-5.3
NS(=O)(=O)c1ccc(CCNC(=O)CNCCc2ccc(C(F)(F)F)cc2)cc1	-0.3	-0.5	1.8	0.7	6.8
O=C(COc1ccc([N+](=O)[O-])cc1Cl)NCC1CCCO1 (stereo unspecified)	-4.8	1.8	4.0	-0.2	-38.6*
CSc1cccc(NC(=O)C2CCCN(S(=O)(=O)c3ccc4c(c3)CCCN4C(C)=O)C2)c1 (stereo unspecified)	-0.8	0.0	-1.1	-0.3	-32.3*
Cc1ccc(S(=O)(=O)C(CNC(=O)C(=O)NCCc2ccc(F)cc2)c2cccs2)cc1 (stereo unspecified)	-3.5	5.3	-7.4	0.2	.
SMILES	D1 potentiator	D1 ag	TRHR PAM	TRHR ag	D1 antag
Cc1ccc(Nc2cc(C)nc(NCc3ccccc3)n2)cc1	-10.7	53.4*	32.2*	6.5	18.5
COc1cccc(N/C(SCc2ccccc2F)=C(/C#N)C(=O)NCc2cccs2)c1	-3.2	33.6*	-2.9	2.1	-40.4*
COc1ccc(C(=O)NCCS(=O)(=O)NCc2cccnc2)cc1	-5.5	0.7	32.5*	0.0	-14.9
COc1ccc(CCNc2nnc(Sc3nnnn3-c3ccccc3)s2)cc1OC	-5.6	3.2	18.4	-0.5	-52.7*
Cc1cccc(NS(=O)(=O)c2ccc3[nH]c4c(c3c2)CCCCCC4)c1	-6.0	0.9	-1.6	0.0	-87.1*
C/C(=N\NC(=O)c1nnn(-c2nonc2N)c1-c1ccccc1)c1ccco1	3.0	66.0*	23.4	14.0	34.0
CCN1CCN(CCCNC(=O)C2CCCN(c3nc4c(C)cc(C)cc4s3)C2)CC1 (stereo unspecified)	-9.4	-0.7	4.0	0.5	-35.0*
Cc1ccccc1CSc1cn(CCNC(=O)c2cccs2)c2ccccc12	-3.8	-0.4	-3.7	1.1	-2.0
CCOc1cc(/C=N/NC(=O)CSc2nncn2C)ccc1OC(=O)c1ccc(Cl)cc1	-4.8	-0.7	30.1*	-0.5	-54.9*
Cc1c(C(=O)Nc2ccc(F)cc2)oc2ccc(S(=O)(=O)N3CCCCCC3)cc12	-1.2	2.4	-0.8	0.2	7.4
COc1cc(C(CC(=O)NCc2ccccc2Cl)N2Cc3ccccc3C2=O)cc(OC)c1OC (stereo unspecified)	-0.8	0.3	-6.0	-0.2	2.6
O=C(Nc1ccc(Cl)cc1)Nc1nc(-c2sccc2Br)cs1	-2.2	2.4	2.1	0.2	1.2
O=C(Cc1ccccc1)Nc1sc2c(c1C(=O)Nc1cccc(Cl)c1)CCCC2	-3.5	6.9	3.6	1.9	21.9
Cc1ccc(NC(=O)CSc2ccc(C(N)=O)cc2[N+](=O)[O-])cc1C	1.2	-2.3	-3.5	-0.4	.
Clc1ccc(CNc2ncccn2)cc1	-1.9	1.9	-3.0	-0.6	6.9
CNC(=O)c1cc(S(=O)(=O)N2CC(C)OC(C)C2)ccc1N1CCOCC1 (stereo unspecified)	-3.4	1.0	2.3	0.6	-18.0
CCc1ccc(NC(=O)CC2C(=O)N(c3ccc(Cl)cc3)C(=O)N2C2CCCC2)cc1 (stereo unspecified)	0.4	8.4	11.5	1.7	-3.3
COc1ccc(CN2CCC(CO)(CCOc3ccccc3)CC2)c(OC)c1C	-4.7	66.4*	2.4	1.5	-30.7*
Cc1cc(C(=O)NCc2ccccc2Cl)c2ccccc2n1	-10.2	6.8	5.6	-1.4	-62.5*
CC(OC(=O)c1ncc(Cl)c(Cl)c1Cl)C(=O)NC1CCCCC1C (stereo unspecified)	0.0	2.1	-0.8	-0.4	-32.1*
Cc1cc(C)c2c(CC(=O)Nc3cc(C(F)(F)F)ccc3Cl)coc2c1	-0.9	3.9	-6.9	1.3	-15.7
N=c1c2c(-c3ccccc3)c(-c3ccccc3)n(Cc3ccco3)c2ncn1Cc1ccccc1	-1.2	35.3*	9.0	2.7	7.9

Screening data as filed in PubChem BioAssay.
